# From the supplement of paper PMC10338343
# ± gives the standard deviation.
# Tested on: MILI (PIWIL2) piRISC loaded with piRNA #1 (26 nt)
# Experiment: pre-steady-state target cleavage rate (min^-1); guide: piRNA #1 5'p-UGAGGUAGUAGGUUGUAUAGUAUCCA; MIWI and MILI are mouse PIWI proteins and EfPiwi is from a freshwater sponge; tags in brackets are library labels; higher = faster piRNA-guided slicing of the target
# Details: auxiliary factor: 500 nM mouse GTSF1
# How it was run: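 Active affinity-purified piRISC (1 nM) loaded with one synthetic guide was mixed with a transcribed, DNA-blocked target RNA library (0.1 nM), with or without 500 nM GTSF1 partner protein, in HEPES–potassium acetate buffer at 33 °C for 0–8 or 0–960 min. Uncleaved targets were sequenced, normalised to depth and to weakly complementary targets, and pooled across three trials, with k3 capped at 0.0001 min^-1. The pre-steady-state cleavage rate was determined with a burst-and-steady-state fit.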
row,Sequence,pre-steady-state target cleavage rate
1,GGAGACCUUACUAUACUACCAACUACCUCA,0.00617 ± 0.0026
2,GGAGACCUUCCUAUACAACCUACUACCUCA,0.113 ± 0.027
3,GGAGACCUAUGAUAUGUUGCUACAACCUGA,< 0.0001
4,GGAGACCAUACAAUACAACCUACUUCCUCA,0.125 ± 0.016
5,GGAGACCUAUGUAUAGAACCUACUACGUCA,0.015 ± 0.0034
6,GGAGACCUAACUAUCCAACCUACUACCUCA,0.208 ± 0.038
7,GGAGACCUAUGAAUACAACCUACGUACCUCA,0.00396 ± 0.0023
8,GGAGACCUAUGAAUACAACCUACUUCCUCA,0.00371 ± 0.0019
9,GGAGACCUAUCUAUCCAACCUACUACCUCA,0.0742 ± 0.0096
10,GGAGUGGAUACUAAACAACCUUCUACCUCA,0.00905 ± 0.0025
11,GGAGAGGAUUCUAUACAACCUACUACCUGA,0.0768 ± 0.011
12,GGAGACCUAACUAUACAACCUACAUACCUCA,0.0941 ± 0.018
13,GGAGACCUAUGAUAUGUUCCUAGUACCUGA,< 0.0001
14,GGAGACCUAACUAUUCAACCUACUACCUGA,0.0858 ± 0.03
15,GGAGACCUAUCUAAACAACCUAGUACCUCA,0.0109 ± 0.0036
16,GGAGACCUUACUAUACAUGGUACUACCUCA,0.00395 ± 0.0029
17,GGAGACCUAACUAUACAACCUACAUGCUCA,0.0479 ± 0.022
18,GGAGACCUAACUAUACUACCUACAACCUCA,0.0957 ± 0.018
19,GGAGACCUAUGUAUACAACCAUACUACCUCA,0.00475 ± 0.0025
20,GGAGACCUAACUUAACAACCUACUACCUCA,0.0309 ± 0.012

row,Sequence,pre-steady-state target cleavage rate
1,GGAGACCUUACUAUACAACCUACUUCCUGA,0.0269 ± 0.0086
2,GGAGACCUUACUUACAACCUACUACCUCA,0.0198 ± 0.0056
3,GGAGACCUAUGAUUUCAUCCUACUACCUCA,0.0038 ± 0.0025
4,GGAGACCUAUGUAUGACAACCUACUACCUCA,0.0123 ± 0.0037
5,GGAGACCUUACUUUAGAACCUACUACCUCA,0.13 ± 0.01
6,GGAGACCUUACUAUACAACCUAGAACCUCA,0.00842 ± 0.0033
7,GGAGACCUAUCUAUACAACCAUCUACCUCA,0.00428 ± 0.0031
8,GGAGACCUAUGAUAUCAUCCUACAACCUCA,0.00348 ± 0.003
9,GGAGACCUAUGAUUACAACCUACUACCGUCA,0.00492 ± 0.0022
10,GGAGACCAUACUAUUCUACCUACUACCUCA,0.178 ± 0.017
11,GGAGAGGAUACUAAAGAACCUACUACCUCA,0.179 ± 0.0099
12,GGAGACCUUACUAUACAACCUACAAGCUCA,0.103 ± 0.03
13,GGAGACCUAACAAUACAACGUACUACCUCA,0.00908 ± 0.0045
14,GGAGACCUAUGAUUACAACUUACUACCUCA,0.00657 ± 0.0024
15,GGAGACCUAUGUAUACAACCGUACUACCUCA,0.00758 ± 0.0041
16,GGAGACCUAUGAUUACAACCUACUCCCUCA,0.00393 ± 0.0029
17,GGAGACCUAUCUUACAACCUACUACCUCA,0.0336 ± 0.0082
18,GGAGACCUAACUAUCAACCUACUACCUCA,0.0603 ± 0.014
19,GGAGACCUUACUAUACUACCUACAACCUCA,0.13 ± 0.011
20,GGAGACGAUACUAAACAACCUACAACCUCA,0.116 ± 0.013
